# PubChem BioAssay (Tox21)
# Results filed as inconclusive are left out. Activity calls are given as the source filed them. Calls follow the shape of the dose curve; as a rule, active = well fitted cell-killing curve with a large enough effect in the repeat runs; inconclusive = weak or mixed curves, or effect the other way; inactive = no such curve, though single readings can be large or run the other way.
# Assay: qHTS assay to identify small molecule antagonists of the progesterone receptor (PR) signaling pathway - cell viability counter screen (AID 1346798); also: nearly all actives have a fitted effect of over 50% in size
# Settings: PR-UAS-bla HEK293T viability, CellTiter-Glo luminescence, 16 h; series mostly up to 92.4 µM; activity change, negative = cytotoxicity: at the top concentration
# Excerpt: National Center for Advancing Translational Sciences [NCATS]
# NIH Chemical Genomics Center [NCGC]
# U.S. Environmental Protection Agency [EPA]
# National Institutes of Environmental Health Sciences [NIEHS]
# National Toxicology Program [NTP]
# U.S. Food and Drug Administration [FDA]
# Progesterone receptor (PR), a nuclear hormone receptor, plays an important role in development, metabolic homeostasis and reproduction. It is activated by the steroid hormone progesterone. Endocrine disrupting chemicals (EDCs) and their interactions with steroid hormone receptors like PR causes disruption of normal endocrine function. To identify the compounds that inhibit PR signaling, a PR-UAS-bla GripTite cell line i.e. PR-UAS-bla HEK293T (Invitrogen, Carlsbad, CA, USA) containing a beta-lactamase reporter gene under the control of an UAS response element was used to screen Tox21 10K compound library. The cytotoxicity of the Tox21 compound library against the PR-bla cell line was tested in parallel by measuring the cell viability using CellTiter-Glo assay in the same wells.
# Tox21 Assay Protocol Summary:
# PR-UAS-bla HEK293T cells were dispensed at 3,000 cells/4 uL of assay medium containing 2% charcoal stripped FBS per well into black wall/clear-bottom 1536-well plates using a Multidrop Combi (ThermoFisher Scientific, Waltham, MA) dispenser. After the assay plates were incubated at a 37C and 5% CO2 for 4 hr, 23 nL of compounds dissolved in DMSO, positive controls or DMSO only was transferred to the assay plate by a Pintool station (Kalypsys, San Diego, CA), followed by addition of 1 uL of R5020 in assay medium using a Flying Reagent Dispenser (FRD, Aurora Discovery, San Diego, CA). The plates were incubated at 37C and 5% CO2 for 16 hr. Then 1 uL of LiveBLAzer B/G FRET substrate was added using a Flying Reagent Dispenser, the plates were incubated at room temperature for 2 hours, and fluorescence intensity was measured by an Envision plate reader (PerkinElmer, Shelton, CT). For cell viability readout that measures cytotoxicity, 4 uL/well of CellTiter-Glo reagent was added into the assay plates using a FRD. After 30 min incubation at room temperature, the luminescence intensity in the plates was measured using a ViewLux (PerkinElmer) plate reader.
# % is scaled to controls: 0 for no effect and ±100 for the full control effect.
row,SMILES,"activity change, negative = cytotoxicity"
1,CCCO,0.561% (inactive)
2,CC(C)CCCC(C)CC=O (stereo not given),-3.92% (inactive)
3,Nc1ccc(S(=O)(=O)Nc2ccccn2)cc1,-0.199% [at 42.5 µM] (inactive)
4,CC1(N)CCC(C(C)(C)N)CC1 (stereo not given),24.7% (inactive)
5,CC(C)CCO,2.53% (inactive)
6,c1ccc(CNc2ncnc3nc[nH]c23)cc1,19.2% (inactive)
7,O=C(c1ccc2c(c1)C(=O)OC2=O)c1ccc2c(c1)C(=O)OC2=O,26.7% (inactive)
8,O=c1[nH]c(=O)c2[nH]c(=O)[nH]c2[nH]1,-11.7% [at 8.39 µM] (inactive)
9,CCCCCCCCCCCCC,-5.38% (inactive)
10,CCC(CO)CO,-2.2% (inactive)
11,CC(C)c1ccccc1O,0.256% (inactive)
12,O=C1OC(=O)c2cc(Oc3ccc4c(c3)C(=O)OC4=O)ccc21,3.19% (inactive)
13,CCN(CCO)c1cccc(C)c1,-16.4% (inactive)
14,NS(=O)(=O)c1ccccc1OC(F)(F)F,-3.46% (inactive)
15,CO[Si](CCCCl)(OC)OC,43.4% (inactive)
16,O=C1CC[C@H](C(=O)N2CCCCC2)N1,-3.4% [at 42.5 µM] (inactive)
17,C/C=C(\C)C(=O)OCC/C=C\CC,5.94% (inactive)
18,CN[C@@H]1[C@@H](O)[C@@H](O[C@@H]2[C@H](O)[C@H](O[C@H]3OC(CN)=CC[C@H]3N)[C@@H](N)C[C@H]2N)OCC1(C)O (stereo not given in full),6.16% [at 42.5 µM] (inactive)
19,C[N+](C)(C)CC(O)CCl (stereo not given),0.673% (inactive)
20,COc1cccc2sc(N)nc12,-23.7% (inactive)

row,SMILES,"activity change, negative = cytotoxicity"
1,CCC(=O)c1ccc(O)cc1,2.75% [at 42.5 µM] (inactive)
2,CCC(C)N (stereo not given),3.17% (inactive)
3,NS(=O)(=O)c1cc2c(cc1Cl)NC(C(Cl)Cl)NS2(=O)=O (stereo not given),-2.44% [at 42.5 µM] (inactive)
4,Nc1cc(S(=O)(=O)O)ccc1S(=O)(=O)O,3.21% (inactive)
5,C=CCOC(=O)c1ccc(C(=O)OCC=C)c(C(=O)OCC=C)c1,3.21% (inactive)
6,CCOC(=O)CCCCCCCCC(=O)OCC,3.97% (inactive)
7,CCCCCC1CCCC(=O)O1 (stereo not given),-17.4% (inactive)
8,O=[Si]=O,1.34% (inactive)
9,CN(C)CCCNCCC#N,-11.1% (inactive)
10,CC(C)(c1ccc(Oc2ccc3c(c2)C(=O)OC3=O)cc1)c1ccc(Oc2ccc3c(c2)C(=O)OC3=O)cc1,11% (inactive)
11,C1=CCC(c2ccccc2)CC1 (stereo not given),5.26% (inactive)
12,CC(C)CCC(=O)CCC(C)C,-12.2% (inactive)
13,CC(C)=CC(C)(C)C,14.3% (inactive)
14,O=C(O)Cc1cccc(-c2cc(CCCCCCc3ccc(O[C@H]4O[C@H](CO)[C@@H](O)[C@H](O)[C@@H]4O)c(-c4cccc(CC(=O)O)c4)c3)ccc2O[C@H]2O[C@H](CO)[C@@H](O)[C@H](O)[C@@H]2O)c1,8.15% [at 0.348 µM] (inactive)
15,CCCCCCCCCCCCCC(=O)OC,6.72% (inactive)
16,O=C(O)c1c(Cl)ccc(Cl)c1Cl,-0.144% (inactive)
17,CC(=O)OC[C@H]1O[C@@H](OC(C)=O)[C@H](OC(C)=O)[C@@H]1OC(C)=O,2.18% [at 42.5 µM] (inactive)
18,O=C(CN1CCN(Cc2ccc3c(c2)OCO3)CC1)N1c2ccccc2Sc2ccccc21,10% [at 42.5 µM] (inactive)
19,O=C1OC(=O)c2ccccc21,14.5% (inactive)
20,CC(=O)OCCCc1ccccc1,0.443% (inactive)
